Test [1] in a line: NCI Yeast Anticancer Drug Screen. Data for the rad50 strain (AID 155).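 Further: 0% = growth of vehicle-only cultures of the same strain.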 To be noted: S. cerevisiae rad50 strain growth inhibition, active compounds read high. The gist of the method:
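Vehicle-treated cultures provide the reference for the growth inhibition reported for compound-exposed, repair-deficient yeast.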

Test [2] can be described thus: NCI Yeast Anticancer Drug Screen. Data for the mec2-1 strain (AID 157). The note with it: S. cerevisiae mec2-1 strain, active compounds read high. The gist of the method: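 Yeast mec2-1 mutant treated with compound. Readout: growth inhibition vs vehicle controls.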
Test [3] is described as follows: NCI Yeast Anticancer Drug Screen. Data for the sgs1 mgt1 strain (AID 161).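 Further: 0% = growth of cultures given vehicle only.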 The note with it: S. cerevisiae sgs1 mgt1 strain, active compounds read high. The gist of the method:
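Inhibition of yeast growth, normalised to vehicle-treated controls, is reported for a strain bearing genetic alterations in DNA damage repair.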

The nature of test [4]: NCI Yeast Anticancer Drug Screen. Data for the cln2 rad14 strain (AID 165).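 Further: 0% = growth equal to vehicle treated cultures.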 To be noted: S. cerevisiae cln2 rad14 strain, active compounds read high. The essentials:
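cln2 rad14 yeast strain; compound exposure; growth inhibition read vs vehicle controls.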

Test [5] is described as follows: NCI Yeast Anticancer Drug Screen. Data for the bub3 strain (AID 167). The note with it: S. cerevisiae bub3 mutant strain, active compounds read high. The essentials:
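Mutant yeast screening strain plus compound; vehicle-treated cultures serve as the 0% inhibition reference.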

Test [6] can be described thus: NCI Yeast Anticancer Drug Screen. Data for the mlh1 rad18 strain (AID 175). To be noted: S. cerevisiae mlh1 rad18 strain growth inhibition, active compounds read high. The essentials: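 Yeast w/ defined DNA-repair lesions; compound exposure; growth vs vehicle controls → % inhibition.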
[7] abbreviates: at 5.0 µM (retest, dose inferred, filed as 0.5).
Setting [8] is: at 50.0 µM (retest, dose inferred, filed as 5.0).

The panel holds about 79,000 compounds, 15% with a hit somewhere; the sample as a whole holds those more often. Unmarked numbers belong to inactive results. Activity calls are given as the source filed them. No stated cut-off is given here; in the data, active means growth inhibition above about 70%; inactive means the rest.

Turning to `CCCCCCCCCCCCCCCCCCSSCCCCCCCCCCCCCCCCCC`, the growth inhibition in test [1] (setting [7]) was 1%; in test [1] (setting [8]), -3%; in test [1] (at 50.0 µM) it was 36.1%; in test [2] (setting [7]) it was 1%; in test [2] (setting [8]), 4%; in test [2] (at 50.0 µM) it was 14.9%. Besides, the growth inhibition in test [3] (setting [7]) is -3%; in test [3] (setting [8]), -3%; in test [3] (at 50.0 µM) it was -0.8%; in test [4] (setting [7]) it was -4%; in test [4] (setting [8]), 4%; in test [4] (at 50.0 µM), 80.9% (active). In addition, the growth inhibition is 2% in test [5] (setting [7]); 1% in test [5] (setting [8]); 15.6% in test [5] (at 50.0 µM); -3% in test [6] (setting [7]); -7% in test [6] (setting [8]); -16.1% in test [6] (at 50.0 µM).

With `CC(=O)C1(C(C)=O)C2=C(C(=O)C(Cl)=C(Cl)C2=O)N2C=CC=CC21` (stereo not given), the growth inhibition in test [1] (setting [7]) is 85% (active); in test [1] (setting [8]), 95% (active); in test [1] (at 50.0 µM), 98.3% (active); in test [2] (setting [7]), 81% (active); in test [2] (setting [8]) it was 97% (active); in test [2] (at 50.0 µM) it was 98.5% (active). Also, the growth inhibition in test [3] (setting [7]) was 78% (active); in test [3] (setting [8]), 97% (active); in test [3] (at 50.0 µM), 98.3% (active); in test [4] (setting [7]), 40%; in test [4] (setting [8]) it was 95% (active); in test [4] (at 50.0 µM) it was 96.8% (active). In addition, the growth inhibition in test [5] (setting [7]) is 91% (active); in test [5] (setting [8]), 97% (active); in test [5] (at 50.0 µM) it was 98.3% (active); in test [6] (setting [7]), 92% (active); in test [6] (setting [8]), 96% (active); in test [6] (at 50.0 µM), 98.2% (active).

In the case of `CN(C)c1ccc(N=Nc2ccc3c4c(cccc24)-c2ccccc2-3)cc1`, the growth inhibition in test [1] (setting [7]) is 26%; in test [1] (setting [8]), 94% (active); in test [1] (at 50.0 µM) it was 96.5% (active); in test [2] (setting [7]), -4%; in test [2] (setting [8]), 96% (active); in test [2] (at 50.0 µM) it was 97.5% (active). The growth inhibition was 3% in test [3] (setting [7]); 96% (active) in test [3] (setting [8]); 97.4% (active) in test [3] (at 50.0 µM); -1% in test [4] (setting [7]); 97% (active) in test [4] (setting [8]); 95.8% (active) in test [4] (at 50.0 µM). Further, the growth inhibition in test [5] (setting [7]) was 0%; in test [5] (setting [8]), 95% (active); in test [5] (at 50.0 µM) it was 97% (active); in test [6] (setting [7]), -1%; in test [6] (setting [8]) it was 95% (active); in test [6] (at 50.0 µM), 97% (active).

On to `CC1CCN(CCOC(=O)C(c2ccccc2)C2C=CCCC2)C1` (stereo not given), for which the growth inhibition in test [1] (setting [7]) is 8%; in test [1] (setting [8]), 34%; in test [1] (at 50.0 µM), 62.9%; in test [2] (setting [7]) it was 3%; in test [2] (setting [8]), 37%; in test [2] (at 50.0 µM), 16.9%. Further, the growth inhibition in test [3] (setting [7]) was 8%; in test [3] (setting [8]) it was 77% (active); in test [3] (at 50.0 µM), 51.1%; in test [4] (setting [7]) it was 7%; in test [4] (setting [8]), 37%; in test [4] (at 50.0 µM), 41.8%. The growth inhibition in test [5] (setting [7]) was 9%; in test [5] (setting [8]), 55%; in test [5] (at 50.0 µM) it was 36.5%; in test [6] (setting [7]), 14%; in test [6] (setting [8]), 75% (active); in test [6] (at 50.0 µM) it was 52.7%.

As for `CCOC(=O)[C@@H](F)[C@H](Br)C(=O)OCC`, the growth inhibition is 86% (active) in test [1] (setting [7]); 99% (active) in test [1] (setting [8]); 89.2% (active) in test [1] (at 50.0 µM); 58% in test [2] (setting [7]); 100% (active) in test [2] (setting [8]); 93.2% (active) in test [2] (at 50.0 µM). Besides, the growth inhibition was 75% (active) in test [3] (setting [7]); 100% (active) in test [3] (setting [8]); 88.4% (active) in test [3] (at 50.0 µM); 55% in test [4] (setting [7]); 100% (active) in test [4] (setting [8]); 89.2% (active) in test [4] (at 50.0 µM). In addition, the growth inhibition in test [5] (setting [7]) was 88% (active); in test [5] (setting [8]), 100% (active); in test [5] (at 50.0 µM), 84.7% (active); in test [6] (setting [7]) it was 80% (active); in test [6] (setting [8]), 99% (active); in test [6] (at 50.0 µM) it was 93.2% (active).

On to `Cn1c2c(c3ccccc31)CCN(CCCN1CCN(c3cccc(Cl)c3)CC1)C2=O`, for which the growth inhibition in test [1] (setting [7]) was 32%; in test [1] (setting [8]) it was 32%; in test [1] (at 50.0 µM), 79.2% (active); in test [2] (setting [7]) it was 7%; in test [2] (setting [8]), 7%; in test [2] (at 50.0 µM), 54.1%. For the same molecule, the growth inhibition in test [3] (setting [7]) is 22%; in test [3] (setting [8]) it was 22%; in test [3] (at 50.0 µM), 78.7% (active); in test [4] (setting [7]), 11%; in test [4] (setting [8]), 11%; in test [4] (at 50.0 µM), 73.8% (active). Further, the growth inhibition in test [5] (setting [7]) is 2%; in test [5] (setting [8]), 2%; in test [5] (at 50.0 µM) it was 80% (active); in test [6] (setting [7]), 25%; in test [6] (setting [8]), 25%; in test [6] (at 50.0 µM), 71% (active).

For the molecule `FC(F)(F)c1nc2cc(SSc3cc4nc(C(F)(F)F)[nH]c4cc3Cl)c(Cl)cc2[nH]1`, the growth inhibition in test [1] (setting [7]) was 1%; in test [1] (setting [8]), 51%; in test [1] (at 50.0 µM) it was 97.5% (active); in test [2] (setting [7]) it was -1%; in test [2] (setting [8]), 85% (active); in test [2] (at 50.0 µM), 93.2% (active). The growth inhibition is 0% in test [3] (setting [7]); 87% (active) in test [3] (setting [8]); 95% (active) in test [3] (at 50.0 µM); -6% in test [4] (setting [7]); 91% (active) in test [4] (setting [8]); 65.8% in test [4] (at 50.0 µM). Also, the growth inhibition in test [5] (setting [7]) is -18%; in test [5] (setting [8]), 61%; in test [5] (at 50.0 µM), 97% (active); in test [6] (setting [7]), -12%; in test [6] (setting [8]) it was 97% (active); in test [6] (at 50.0 µM) it was 97.7% (active).

On to `O=Cc1ccc([N+](=O)[O-])o1`, for which the growth inhibition in test [1] (setting [7]) is 36%; in test [1] (setting [8]), 98% (active); in test [1] (at 50.0 µM) it was 99.6% (active); in test [2] (setting [7]), 7%; in test [2] (setting [8]), 99% (active); in test [2] (at 50.0 µM), 99.4% (active). Further, the growth inhibition in test [3] (setting [7]) is 13%; in test [3] (setting [8]) it was 99% (active); in test [3] (at 50.0 µM), 99.6% (active); in test [4] (setting [7]) it was -1%; in test [4] (setting [8]), 85% (active); in test [4] (at 50.0 µM) it was 98.6% (active). Moreover, the growth inhibition in test [5] (setting [7]) was -3%; in test [5] (setting [8]), 57%; in test [5] (at 50.0 µM) it was 99.8% (active); in test [6] (setting [7]) it was 20%; in test [6] (setting [8]), 99% (active); in test [6] (at 50.0 µM), 99.5% (active).

On to `Oc1cc(Cl)cc2cc(Cl)cnc12`, for which the growth inhibition in test [1] (setting [7]) is 99% (active); in test [1] (setting [8]), 99% (active); in test [1] (at 50.0 µM), 86.6% (active); in test [2] (setting [7]) it was 96% (active); in test [2] (setting [8]), 98% (active); in test [2] (at 50.0 µM), 91.2% (active). The growth inhibition in test [3] (setting [7]) was 98% (active); in test [3] (setting [8]), 98% (active); in test [3] (at 50.0 µM) it was 84.8% (active); in test [4] (setting [7]) it was 97% (active); in test [4] (setting [8]) it was 96% (active); in test [4] (at 50.0 µM) it was 87.7% (active). In addition, the growth inhibition was 98% (active) in test [5] (setting [7]); 99% (active) in test [5] (setting [8]); 87.8% (active) in test [5] (at 50.0 µM); 98% (active) in test [6] (setting [7]); 99% (active) in test [6] (setting [8]); 82.3% (active) in test [6] (at 50.0 µM).

Take `O=C(Nc1cccc(C(F)(F)F)c1)O/N=C(/Cl)CCl`: the growth inhibition in test [1] (setting [7]) is 3%; in test [1] (setting [8]), 100% (active); in test [1] (at 50.0 µM), 88.5% (active); in test [2] (setting [7]) it was -19%; in test [2] (setting [8]), 100% (active); in test [2] (at 50.0 µM), 91.7% (active). Further, the growth inhibition is -51% in test [3] (setting [7]); 99% (active) in test [3] (setting [8]); 84.7% (active) in test [3] (at 50.0 µM); -8% in test [4] (setting [7]); 100% (active) in test [4] (setting [8]); 90.5% (active) in test [4] (at 50.0 µM). Also, the growth inhibition in test [5] (setting [7]) was -38%; in test [5] (setting [8]) it was 100% (active); in test [5] (at 50.0 µM) it was 88.8% (active); in test [6] (setting [7]), -9%; in test [6] (setting [8]) it was 100% (active); in test [6] (at 50.0 µM) it was 84.2% (active).
